From PubChem BioAssay
Values without a mark were called inactive. The source made the active and inactive calls.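 How the source made its calls, unless noted: active means compound that reduces growth-factor-driven endothelial tube area in a mixed cell culture, no cutoff stated; inactive means the rest.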

Assay: inhibition of endothelial tube formation, primary screen, imaging, VEGF stimulated, CD31 staining, tube area, NPC library (AID 1117340)
Details: VEGF-stimulated ADSC/ECFC co-culture, at 10 µM, active compounds read high

SMILES | tube area decrease
CC(O)CCCCn1c(=O)c2c(ncn2C)n(C)c1=O (stereo not drawn) | -9.4%
O=C(O)C(Cc1cc(I)c(O)c(I)c1)c1ccccc1 (stereo not drawn) | -29.6%
CCC(C(=O)O)c1ccc(N2Cc3ccccc3C2=O)cc1 (stereo not drawn) | -24.8%
O=C(N/N=C/c1ccccc1O)c1ccncc1 | 86.7% (active)
CC12CCC(C[N+](C)(CCC[N+](C)(C)C)C1)C2(C)C (stereo not drawn) | -11.3%
CC1(C)OC[C@@H](COC(=O)CCc2ccc(OC[C@@H](O)CNCCNC(=O)N3CCOCC3)cc2)O1 | -22.2%
O=C(Nc1ncc([N+](=O)[O-])s1)c1cccs1 | 46.3% (active)
COc1cc(NS(=O)(=O)c2ccc(N)cc2)nc(C)n1 | -13%
Cc1ccc(S(=O)(=O)NC(=O)NC2CCCCC2)cc1 | -13.1%
C=CCOc1cc(Cl)ccc1C(=O)NCCN(CC)CC | -13%
COc1cc(/C=C/C(=O)O[C@H]2CC[C@]34C[C@]35CC[C@]3(C)[C@@H]([C@H](C)CCC=C(C)C)CC[C@@]3(C)[C@@H]5CC[C@H]4C2(C)C)ccc1O | -12.4%
C[C@@H](O)[C@H](N)C(=O)O | -11.2%
CCOc1ccccc1O[C@H](c1ccccc1)[C@H]1CNCCO1 | -5.2%
O=C(/C=C/c1ccccc1)OCc1ccccc1 | 3%
CN[C@H](CC(C)C)C(=O)N[C@H]1C(=O)N[C@@H](CC(N)=O)C(=O)N[C@H]2C(=O)N[C@H]3C(=O)N[C@H](C(=O)N[C@H](C(=O)O)c4cc(O)cc(O)c4-c4cc3ccc4O)[C@H](O)c3ccc(c(Cl)c3)Oc3cc2cc(c3O[C@@H]2OC(CO)[C@@H](O)[C@H](O)[C@@H]2O[C@H]2C[C@](C)(N)[C@H](O)[C@H](C)O2)Oc2ccc(cc2Cl)[C@H]1O (stereo partly drawn) | 7.3%
O=C(OCC(O)CO)c1ccccc1Nc1ccnc2c(C(F)(F)F)cccc12 (stereo not drawn) | -5.3%
CCN1CCCC1=O | -19.9%
NC(=O)NC1N=C([O][Al])NC1=O (stereo not drawn) | 0.8%
CC1CCCCN1CCCOC(=O)c1ccc(OC2CCCCC2)cc1 (stereo not drawn) | -14.7%
NC[C@H]1O[C@H](O[C@H]2[C@@H](O)[C@@H](O[C@H]3O[C@H](CO)[C@@H](O)[C@H](N)[C@@H]3O)[C@H](N)C[C@@H]2N)[C@H](N)C[C@H]1O | -1.5%

SMILES | tube area decrease
O=P(O)(O)C(Sc1ccc(Cl)cc1)P(=O)(O)O | 1%
Cc1onc(-c2c(Cl)cccc2Cl)c1C(=O)Cl | 54.1% (active)
Cc1cccc(N(C)C(=S)Oc2ccc3c(c2)CCC3)c1 | -13.8%
CCCCCCCCCCCCCCCCCCO | -3.6%
Oc1ccc(Cl)cc1Sc1cc(Cl)ccc1O | 101% (active)
CC1CN(c2cc3c(cc2F)c(=O)c(C(=O)O)cn3-c2ccc(F)cc2F)CCN1 (stereo not drawn) | 5.5%
CCCCCCCCCCCCCCCC(=O)OC(C)C | -17.7%
CC(=O)Oc1ccc(C2(c3ccc(OC(C)=O)cc3)Oc3ccccc3NC2=O)cc1 | 106% (active)
CC(=O)Nc1ccn(C2COC(COC(=O)c3ccccc3)O2)c(=O)n1 (stereo not drawn) | 100% (active)
CCc1cc(S(=O)(=O)O)c2cc(C(C)C)cccc1-2 | -12.6%
CCCc1ncc(C(=O)O)s1 | 9.7%
CN1C(CSCC(F)(F)F)Nc2cc(Cl)c(S(N)(=O)=O)cc2S1(=O)=O (stereo not drawn) | -10.7%
CCCCCC[C@@H](CCC)C(=O)O | -29.5%
Cc1ccccc1C(=O)Nc1ccc(C(=O)N2CCCC(N(C)C)c3ccccc32)cc1 (stereo not drawn) | 59.2% (active)
Cn1c(=O)c2[nH]c(Br)nc2n(C)c1=O | 10.2%
CN1CC(=O)NC1=N | 21.3%
C=CCN1CCc2nc(N)sc2CC1 | 7.1%
CO/N=C(\C(=O)O)c1csc(NC(=O)CCl)n1 | -12.1%
Cc1cc(CC(=O)O)c(C)n1-c1ccc(Cl)cc1 | 1.3%

Assay: GLP1 release stimulators, primary, NCI-H716, NPC library (AID 1117341;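 active means compound raises GLP1 secretion from the human gut endocrine cells, with no numeric limit stated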; further: reference of the scale not given here)
Details: NCI-H716 cells, at 10 µM, active compounds read high

SMILES | GLP1 secretion stimulation
CC(O)CCCCn1c(=O)c2c(ncn2C)n(C)c1=O (stereo not drawn) | -3.4%
O=C(O)C(Cc1cc(I)c(O)c(I)c1)c1ccccc1 (stereo not drawn) | -0.7%
CCC(C(=O)O)c1ccc(N2Cc3ccccc3C2=O)cc1 (stereo not drawn) | 1%
O=C(N/N=C/c1ccccc1O)c1ccncc1 | 2.1%
CC12CCC(C[N+](C)(CCC[N+](C)(C)C)C1)C2(C)C (stereo not drawn) | -3.2%
CC1(C)OC[C@@H](COC(=O)CCc2ccc(OC[C@@H](O)CNCCNC(=O)N3CCOCC3)cc2)O1 | 0.6%
O=C(Nc1ncc([N+](=O)[O-])s1)c1cccs1 | -0.9%
COc1cc(NS(=O)(=O)c2ccc(N)cc2)nc(C)n1 | 1%
Cc1ccc(S(=O)(=O)NC(=O)NC2CCCCC2)cc1 | -5.7%
C=CCOc1cc(Cl)ccc1C(=O)NCCN(CC)CC | 9.1%
COc1cc(/C=C/C(=O)O[C@H]2CC[C@]34C[C@]35CC[C@]3(C)[C@@H]([C@H](C)CCC=C(C)C)CC[C@@]3(C)[C@@H]5CC[C@H]4C2(C)C)ccc1O | 0.5%
C[C@@H](O)[C@H](N)C(=O)O | 1.6%
CCOc1ccccc1O[C@H](c1ccccc1)[C@H]1CNCCO1 | 0.6%
O=C(/C=C/c1ccccc1)OCc1ccccc1 | -1.3%
CN[C@H](CC(C)C)C(=O)N[C@H]1C(=O)N[C@@H](CC(N)=O)C(=O)N[C@H]2C(=O)N[C@H]3C(=O)N[C@H](C(=O)N[C@H](C(=O)O)c4cc(O)cc(O)c4-c4cc3ccc4O)[C@H](O)c3ccc(c(Cl)c3)Oc3cc2cc(c3O[C@@H]2OC(CO)[C@@H](O)[C@H](O)[C@@H]2O[C@H]2C[C@](C)(N)[C@H](O)[C@H](C)O2)Oc2ccc(cc2Cl)[C@H]1O (stereo partly drawn) | -0.9%
O=C(OCC(O)CO)c1ccccc1Nc1ccnc2c(C(F)(F)F)cccc12 (stereo not drawn) | 4.1%
CCN1CCCC1=O | 4.1%
NC(=O)NC1N=C([O][Al])NC1=O (stereo not drawn) | -2.5%
CC1CCCCN1CCCOC(=O)c1ccc(OC2CCCCC2)cc1 (stereo not drawn) | 5.9%
NC[C@H]1O[C@H](O[C@H]2[C@@H](O)[C@@H](O[C@H]3O[C@H](CO)[C@@H](O)[C@H](N)[C@@H]3O)[C@H](N)C[C@@H]2N)[C@H](N)C[C@H]1O | -0.3%

SMILES | GLP1 secretion stimulation
O=P(O)(O)C(Sc1ccc(Cl)cc1)P(=O)(O)O | -2.7%
Cc1onc(-c2c(Cl)cccc2Cl)c1C(=O)Cl | 5.9%
Cc1cccc(N(C)C(=S)Oc2ccc3c(c2)CCC3)c1 | -4.7%
CCCCCCCCCCCCCCCCCCO | 1.9%
Oc1ccc(Cl)cc1Sc1cc(Cl)ccc1O | 47.3% (active)
CC1CN(c2cc3c(cc2F)c(=O)c(C(=O)O)cn3-c2ccc(F)cc2F)CCN1 (stereo not drawn) | -0.9%
CCCCCCCCCCCCCCCC(=O)OC(C)C | -1.2%
CC(=O)Oc1ccc(C2(c3ccc(OC(C)=O)cc3)Oc3ccccc3NC2=O)cc1 | 1.6%
CC(=O)Nc1ccn(C2COC(COC(=O)c3ccccc3)O2)c(=O)n1 (stereo not drawn) | 1.2%
CCc1cc(S(=O)(=O)O)c2cc(C(C)C)cccc1-2 | -20.6%
CCCc1ncc(C(=O)O)s1 | -5.4%
CN1C(CSCC(F)(F)F)Nc2cc(Cl)c(S(N)(=O)=O)cc2S1(=O)=O (stereo not drawn) | 1.3%
CCCCCC[C@@H](CCC)C(=O)O | 3.5%
Cc1ccccc1C(=O)Nc1ccc(C(=O)N2CCCC(N(C)C)c3ccccc32)cc1 (stereo not drawn) | 2.1%
Cn1c(=O)c2[nH]c(Br)nc2n(C)c1=O | 1.1%
CN1CC(=O)NC1=N | 0.9%
C=CCN1CCc2nc(N)sc2CC1 | 0.8%
CO/N=C(\C(=O)O)c1csc(NC(=O)CCl)n1 | 1.7%
Cc1cc(CC(=O)O)c(C)n1-c1ccc(Cl)cc1 | -0.2%
